Measurements taken from PubChem BioAssay (EPA / NIEHS).
Where “and” joins values, the source holds several entries; their conditions need not be identical. Equal entries are not always repeated. Inconclusive results are not listed. Where a structure was tested more than once in an assay, its records may differ in their call. Calls of active or inactive are those of the source. How the source made its calls, unless noted: active means hit-call score of the fitted dose curve at least 0.9, where 1 is the maximum; inactive means score below 0.9.

Experiments:
[1] = test system: DIO2 (gene 1734); test: CCTE_GLTED_hDIO2: CCTE's human Deiodinase 2 (DIO2) Inhibition Assay, Great Lakes Toxicology and Ecology Division (GLTED) Lab (AID 2284050; active means hit-call score of the fitted dose curve at least 0.9, where 1 is the maximum)
How it was run: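 hDIO2 enzyme + test chem, 3 h → free iodide from substrate; step 2: Sandell-Kolthoff (Ce IV reduction by As, iodide-catalysed), spectrophotometric read. Triplicate plates; DMSO = baseline.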

[2] = test system: DIO3 (gene 1735); test: CCTE_GLTED_hDIO3: CCTE's human Deiodinase 3 (DIO3) Inhibition Assay, Great Lakes Toxicology and Ecology Division (GLTED) Lab (AID 2284055; active means hit-call score of the fitted dose curve at least 0.9, where 1 is the maximum;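 further: potency is for inhibition seen as loss of released iodide signal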)
How it was run: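 Absorbance from the Sandell-Kolthoff reaction reports iodide released by human DIO3 during a 3-hour incubation with chemical. Inhibition scored as signal loss against DMSO controls.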

[3] = UKN5_HCS_SBAD2_cell_viability: Viability Assessment in the University of Konstanz (UKN) Leist Lab Neurite Outgrowth Assay in human iPSC-derived immature Dorsal Root Ganglia Neurons (UKN5) (AID 2284056)
How it was run: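 iPSC-derived immature peripheral neurons (SBAD2) seeded on Matrigel with CHIR99021, SU5402 and DAPT, dosed 1 h later for 24 h. Viability from Hoechst H-33342 and calcein-AM live staining, high-content imaging; bidirectional fit versus DMSO.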

[4] = molecular target: Estrogen receptor (Homo sapiens) (UniProt P03372); test: CCTE_Deisenroth_AIME_384WELL_LUC_Inactive: CCTE's 384-well Estrogen Receptor Transactivation Assay without AIME metabolic competence (ERTA luciferase; metabolism negative), Deisenroth Lab (AID 2284038; active means hit-call score of the fitted dose curve at least 0.9, where 1 is the maximum;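 further: VM7Luc4E2 breast cells given medium preincubated 2 h with S9-free microspheres; hits raise estrogen receptor luciferase signal so potencies reflect agonists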)
How it was run: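 Metabolism-negative mode: chemicals (10-point, 0.002–200 uM) held 2 h with alginate-water microspheres, then conditioned medium applied to VM7Luc4E2 cells for 24 h. Luciferase induction referenced to 17beta-estradiol.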

[5] = CCTE_Deisenroth_AIME_384WELL_CTox_Inactive: Cytotoxicity Assessment (CTOX) in CCTE's 384-well Estrogen Receptor Transactivation Assay without AIME metabolic competence (metabolism negative), Deisenroth Lab (AID 2284039; active means hit-call score of the fitted dose curve at least 0.9, where 1 is the maximum;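 further: cell viability via live-cell protease substrate cleaved to fluorescent probe; cells exposed 24 h to medium preincubated 2 h with alginate-water beads without S9; loss of fluorescence signal means loss of viability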)
How it was run: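 Metabolism-negative arm: chemicals (10-point, 0.002 - 200 uM) preincubated 2 h with alginate-water lids, medium moved onto VM7Luc4E2 cells for 24 h. Fluorescent live-cell protease readout; bidirectional curve fit.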

[6] = molecular target: Estrogen receptor (Homo sapiens) (UniProt P03372); test: CCTE_Deisenroth_AIME_384WELL_LUC_Shift: CCTE's 384-well Estrogen Receptor Transactivation Assay with AIME metabolic competence data shift (ERTA luciferase; difference in metabolism positive and negative), Deisenroth Lab (AID 2284041);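 further: shift is response with S9 minus without S9 so positive means metabolism raised ER signal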
How it was run: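 Test chemicals (0.002–200 uM, 10-point) were pre-incubated 2 h with alginate microspheres containing phenobarbital/beta-naphthoflavone-induced male Sprague Dawley rat liver S9 or water, then medium was transferred to VM7Luc4E2 cells for 24 h luciferase readout; shift = S9-positive minus S9-negative normalized response.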

[7] = molecular target: Estrogen receptor (Homo sapiens) (UniProt P03372); test: CCTE_Deisenroth_AIME_384WELL_LUC_Active: CCTE's 384-well Estrogen Receptor Transactivation Assay with AIME metabolic competence (ERTA luciferase; metabolism positive), Deisenroth Lab (AID 2284030; active means hit-call score of the fitted dose curve at least 0.9, where 1 is the maximum)
How it was run: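 VM7Luc4E2 breast cells were given, for 24 hours, medium pre-incubated for 2 hours with parent chemical (0.002-200 uM, 10 concentrations) and alginate-encapsulated phenobarbital/beta-naphthoflavone-induced rat hepatic S9. Luciferase gain of signal was fitted against 17beta-estradiol; n=4 or more.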

[8] = CCTE_Shafer_MEA_dev_firing_rate_mean: CCTE's Neural Network Formation Assay for Mean Firing Rate, Shafer Lab (AID 2284031);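 on AC50: curve fitted for loss of firing so AC50 reflects decreased mean firing rate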
How it was run: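 Rat primary cortical neurons were seeded on multielectrode arrays and treated from plating through day 12, with redosing at each feed. Spontaneous spiking was recorded four times; mean firing rate AUC was fitted downward against DMSO.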

[9] = CCTE_Shafer_MEA_dev_per_burst_spike_percent: CCTE's Neural Network Formation Assay for Percent of Spikes in a Burst, Shafer Lab (AID 2284032);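 on AC50: fitted as a decrease in burst spike percentage below DMSO baseline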
How it was run: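 Rat primary cortical neurons on 16-electrode MEA wells, dosed from plating day 0 for 12 days with renewal on DIV 5 and 9; spikes-in-bursts percentage averaged over bursting electrodes, collapsed as AUC across days 5, 7, 9, 12; loss direction versus DMSO.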

[10] = CCTE_Shafer_MEA_dev_active_electrodes_number: CCTE's Neural Network Formation Assay for Number of Active Electrodes, Shafer Lab (AID 2284040; active means hit-call score of the fitted dose curve at least 0.9, where 1 is the maximum;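 on AC50: potency for loss of active electrodes versus DMSO so lower counts are hits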)
How it was run: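 Primary rat cortical neurons on 16-electrode MEA wells, exposed from day 0 through day 12 with compound renewed at DIV 5 and 9 feeds. Active electrodes (mean firing ≥5 spikes/min) counted at DIV 5, 7, 9, 12; trapezoidal AUC across days, loss-of-signal versus DMSO.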

[11] = CCTE_Shafer_MEA_dev_burst_rate: CCTE's Neural Network Formation Assay for Burst Rate, Shafer Lab (AID 2284042);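 on AC50: potency for loss of burst rate below DMSO control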
How it was run: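 Cells plated, treated day 0; recorded DIV 5, 7, 9, 12; fed and re-treated DIV 5, 9. Endpoint: bursts per recording time, active-electrode well mean, trapezoidal AUC, fitted in decreasing direction against DMSO baseline.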

[12] = CCTE_Shafer_MEA_dev_bursting_electrodes_number: CCTE's Neural Network Formation Assay for Number of Bursting Electrodes, Shafer Lab (AID 2284043; active means hit-call score of the fitted dose curve at least 0.9, where 1 is the maximum;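 on AC50: potency is for loss of bursting electrodes relative to DMSO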)
How it was run: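 Read-out is the per-well number of electrodes bursting at least once every 2 minutes, recorded on days 5, 7, 9 and 12 and collapsed by trapezoidal area under the curve. Cultures were primary rat cortical neurons on MEA plates, treated continuously from plating.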

[13] = CCTE_Shafer_MEA_dev_burst_duration_mean: CCTE's Neural Network Formation Assay for Mean Burst Duration, Shafer Lab (AID 2284045);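 on AC50: curve fitted for loss meaning shorter burst duration than DMSO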
How it was run: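 Read-out: average first-to-last-spike interval within single-electrode bursts, averaged over bursting electrodes per well, then summarised as area under the curve across days 5, 7, 9 and 12. Developing rat cortical networks were exposed from day 0.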

[14] = CCTE_Shafer_MEA_dev_interburst_interval_mean: CCTE's Neural Network Formation Assay for Mean Interburst Interval, Shafer Lab (AID 2284046);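 further: well-mean interburst interval of bursting electrodes as AUC over four recording days; curve fitted for decrease in interburst interval relative to DMSO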
How it was run: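 Developing rat cortical networks on 48-well MEAs receive compound from the day of plating. Burst intervals from each active electrode are averaged per well, and AUC over the recording days is fitted in the negative direction against DMSO.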

[15] = CCTE_Shafer_MEA_dev_network_spike_number: CCTE's Neural Network Formation Assay for Number of Network Spikes, Shafer Lab (AID 2284048);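 further: synchronized bursts across electrodes counted on days 5 7 9 12 and integrated as AUC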;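 on AC50: fit as a loss of signal meaning fewer network spikes than DMSO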
How it was run: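 Developing networks of primary rat cortical neurons are treated over 12 days starting at plating, with media and compound fully replaced on DIV 5 and 9. Network spike counts from four recording days are integrated as trapezoidal AUC.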

[16] = CCTE_Shafer_MEA_dev_network_spike_peak: CCTE's Neural Network Formation Assay for Mean Number of Electrodes in Network Spike, Shafer Lab (AID 2284049);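 on AC50: fitted for loss of signal meaning fewer electrodes in network spikes than DMSO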
How it was run: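 Rat cortical primary culture, 1.5 x 10^5 cells/well, 48-well MEA (16 electrodes/well). Dosing day 0 through DIV 12, full media/compound exchange DIV 5, 9. AxIS adaptive spike detection; AUC over days 5/7/9/12; loss-of-signal vs DMSO.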

[17] = CCTE_Shafer_MEA_dev_network_spike_duration_std: CCTE's Neural Network Formation Assay for Standard Deviation of Network Spike Duration, Shafer Lab (AID 2284052);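 further: area under curve of spike duration SD across recording days 5 to 12; hits are decreases in network spike duration SD versus DMSO vehicle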
How it was run: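 Read-out is the trapezoidal area-under-the-curve across recordings made on days 5, 7, 9 and 12, fitted in the negative direction against DMSO baseline. Neurons were primary rat cortical cells treated from day 0, with treatment renewed at each feed.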

[18] = CCTE_Shafer_MEA_dev_per_network_spike_spike_number_mean: CCTE's Neural Network Formation Assay for Mean Number of Spikes in a Network Spike, Shafer Lab (AID 2284053);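 on AC50: fitted as decrease in spikes per network spike relative to DMSO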
How it was run: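 Continuous twelve-day exposure of developing rat cortical networks grown over 16 microelectrodes per well; spontaneous firing is captured at four time points, and the per-network-spike spike number is integrated over development by trapezoidal AUC.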

[19] = CCTE_Shafer_MEA_dev_per_network_spike_spike_percent: CCTE's Neural Network Formation Assay for Percent of Spikes in a Network Spike, Shafer Lab (AID 2284054)
How it was run: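 Rat primary cortical cultures, 1.5 x 10^5 cells/well on MEA. Continuous compound exposure d0–12, medium/compound renewed DIV 5, 9. Network-spike spike % (0.05 s peak window), AUC over 4 recordings, DMSO baseline.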

[20] = CCTE_Shafer_MEA_dev_LDH: CCTE's Lactate Dehydrogenase Assay for Cytotoxicity in the Neural Network Formation Assay, Shafer Lab (AID 2284068; active means hit-call score of the fitted dose curve at least 0.9, where 1 is the maximum;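 further: exposure for twelve days from plating with re-dosing on DIV 5 and 9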)
How it was run: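 Cytotoxicity companion to network-formation recordings: rat cortical neurons received compound over 12 days of development, re-dosed at DIV 5 and 9 feeds. Viability was inferred from LDH enzyme activity relative to DMSO.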

Measured: AC50

Estrogen receptor (Homo sapiens), sequence (P03372 whole entry, looked up): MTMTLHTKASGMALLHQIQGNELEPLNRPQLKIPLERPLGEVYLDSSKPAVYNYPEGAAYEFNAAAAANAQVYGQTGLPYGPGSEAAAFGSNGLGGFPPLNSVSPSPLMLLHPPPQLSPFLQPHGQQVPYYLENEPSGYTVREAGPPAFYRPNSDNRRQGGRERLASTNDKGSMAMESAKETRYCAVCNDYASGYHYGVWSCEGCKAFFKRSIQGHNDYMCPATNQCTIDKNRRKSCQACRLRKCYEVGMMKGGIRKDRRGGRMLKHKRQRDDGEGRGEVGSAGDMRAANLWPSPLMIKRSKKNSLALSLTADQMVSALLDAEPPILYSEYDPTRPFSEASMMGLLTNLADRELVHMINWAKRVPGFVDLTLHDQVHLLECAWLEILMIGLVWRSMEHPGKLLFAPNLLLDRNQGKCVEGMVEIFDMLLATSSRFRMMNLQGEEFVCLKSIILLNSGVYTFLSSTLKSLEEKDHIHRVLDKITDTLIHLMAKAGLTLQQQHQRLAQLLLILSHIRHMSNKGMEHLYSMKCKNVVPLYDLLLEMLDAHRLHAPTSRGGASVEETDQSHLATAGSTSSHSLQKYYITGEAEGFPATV

CC(C)=CC1C(C(=O)OCc2coc(Cc3ccccc3)c2)C1(C)C (stereo not drawn)
active: [1] 38.5 µM | [2] 40.5 µM

CCOP(=O)(OCC)Oc1nc(Cl)c(Cl)cc1Cl
active: [3] 18.3 µM

COP(=S)(OC)SCn1nnc2ccccc2c1=O
active: [3] 47.2 µM

CCOc1nc(F)cc2nc(S(=O)(=O)Nc3c(Cl)cccc3Cl)nn12
inactive: [4] | [6]
active: [5] 146 µM

Clc1cccc(C(Cl)(Cl)Cl)n1
inactive: [7] | [4] | [6]

CCN(CC)c1nc(C)cc(OP(=S)(OC)OC)n1
inactive: [8] | [11] | [13] | [15] | [17]
active: [9] 30.9 µM | [10] 33 µM | [12] 30.5 µM | [14] 88.6 µM | [16] 30.8 µM | [1] 31.1 µM | [18] 29.5 µM | [19] 28 µM | [2] 25.3 µM | [20] 29.2 µM

CNC(=O)Oc1cccc2ccccc12
active: [9] 15 µM | [10] 15 µM | [11] 4.84 µM | [12] 15 µM | [15] 1000 nM | [16] 20.3 µM and 22.6 µM | [18] 20.1 µM | [19] 15 µM and 5.05 µM | [20] 15 µM and 25.1 µM
inactive: [8] | [11] | [13] | [14] | [15] | [17] | [18]

CC(C)Nc1nc(Cl)nc(NC(C)C)n1
inactive: [7] | [4] | [6]

CO/N=C(/C1=NOCCO1)c1ccccc1Oc1ncnc(Oc2ccccc2Cl)c1F
inactive: [6] | [1]
active: [8] 589 nM and 960 nM | [9] 1.75 µM and 1.24 µM | [5] 15.3 µM | [10] 1.2 µM and 1.05 µM | [11] 789 nM and 637 nM | [12] 968 nM and 1.02 µM | [13] 1.23 µM and 858 nM | [14] 2.3 µM and 1.29 µM | [15] 527 nM and 449 nM | [16] 1.27 µM and 723 nM | [17] 889 nM | [18] 854 nM and 756 nM | [19] 1.52 µM and 801 nM | [2] 15.9 µM | [20] 643 nM and 858 nM

CC(C)Oc1cccc(NC(=O)c2ccccc2C(F)(F)F)c1
inactive: [5] | [6]

CC(C)(C)C(=O)C(Oc1ccc(Cl)cc1)n1cncn1 (stereo not drawn)
active: [9] 41.3 µM | [10] 38.7 µM | [12] 39.6 µM | [16] 38.7 µM | [18] 35.5 µM | [19] 45.9 µM | [20] 37.5 µM
inactive: [8] | [11] | [13] | [14] | [15] | [17]

CCC(C)n1c(=O)[nH]c(C)c(Br)c1=O (stereo not drawn)
inactive: [7] | [4] | [6]

N#CN=C1SCCN1Cc1ccc(Cl)nc1
not listed: [1] | [2] | [3] | [4] | [5] | [6] | [7]
inactive: all other assays above

Cc1c(COC(=O)[C@@H]2[C@H](/C=C(\Cl)C(F)(F)F)C2(C)C)cccc1-c1ccccc1
active: [8] 847 nM and 2.07 µM | [9] 1.65 µM and 1.51 µM | [10] 2.84 µM and 3.36 µM | [11] 768 nM and 2.7 µM | [12] 1.56 µM and 1.65 µM | [13] 2.29 µM and 1.75 µM | [14] 2.8 µM and 2.26 µM | [15] 91.2 nM and 495 nM | [16] 1.51 µM and 1.19 µM | [17] 2.29 µM and 2.33 µM | [18] 665 nM and 864 nM | [19] 440 nM and 649 nM | [20] 17.5 µM and 11.2 µM

CN/C(=N\[N+](=O)[O-])NCc1cnc(Cl)s1
not listed: [1] | [2] | [3] | [4] | [5] | [6] | [7]
inactive: all other assays above
